This is a sample that favours compounds with a hit; in the whole collection about 6.8% have one here.
PTAP TSG101 blk: blocks PTAP/TSG101 interaction to inhibit HIV-1 budding. 340,000 tested, under 10 active. Q99816. Potency, µM (series often up to 115 µM), usual class: inhibitors. Fluorescence polarization, FITC-PTAP peptide / Tsg101 binding; active means well fitted inhibition curve with a large enough effect in the main read-out, with a control signal flat, not every such curve was filed as active; inconclusive means small, poorly fitted or top-dose-only effect, or effect the other way, or a change in a side signal; inactive means no such curve, though single readings can be large or run the other way
Target sequence (Q99816 whole entry, looked up): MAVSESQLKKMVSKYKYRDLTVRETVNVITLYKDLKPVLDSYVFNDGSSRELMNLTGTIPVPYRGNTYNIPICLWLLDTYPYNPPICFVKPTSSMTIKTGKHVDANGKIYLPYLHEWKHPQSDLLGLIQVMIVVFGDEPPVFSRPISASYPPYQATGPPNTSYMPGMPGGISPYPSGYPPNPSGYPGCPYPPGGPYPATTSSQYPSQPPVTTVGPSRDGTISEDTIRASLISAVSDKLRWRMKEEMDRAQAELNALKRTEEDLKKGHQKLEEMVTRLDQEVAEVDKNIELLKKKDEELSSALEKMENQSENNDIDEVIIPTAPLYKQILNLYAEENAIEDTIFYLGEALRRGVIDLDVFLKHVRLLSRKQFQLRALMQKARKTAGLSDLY
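Compounds were pin-transferred onto Tsg101 binding domain (10 uM final) in HEPES pH 7.5 buffer, then FITC-PTAP peptide was added at 50 nM final. After 20 min at RT, polarization reported peptide displacement across a qHTS concentration series.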
KB-V1 MDR tox: kills drug-selected multidrug resistant KB-V1 cells. Potency, µM (titrated, usually from 46.1 µM), actives largely listed as cytotoxic. KB-V1 MDR cells viability, CellTiter-Glo, 72 h. 400,000 compounds, 3.4% hits; further: nearly all actives have a fitted effect of over 60% in size
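Luminescent ATP read-out (CellTiter-Glo, 10 min) measures survival of drug-selected KB-V1 MDR cells after 72 h, 37 degrees C compound exposure. Medium: phenol-red-free DMEM, 10% FBS. Values from fitted concentration-response curves.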
PINK1 expr mod: modulators of PINK1 expression; 410,000 compounds, 0.2% hits; Potency, µM (doses to about 76.6 µM), usual class: activators; PINK1 immunofluorescence, high-content cytometry, 24 h; AID 624263; active means well fitted activation curve with a large enough effect; inconclusive means small, poorly fitted or top-dose-only effect; cell line not stated here; further: nearly all actives have a fitted effect of over 65% in size
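PINK1 protein level read as immunofluorescence by microplate cytometer in a fixed, stained stable cell line after 24 h exposure to five compound concentrations, with CCCP as control.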
MCF10A rereplic: DNA re-replication induction in MCF 10a cells; MCF 10A DNA re-replication, Hoechst nuclear intensity, 48 h; AID 624296; Potency, µM (highest dose often 46.1 µM), hits mostly activators; 350,000 compounds, 2.9% hits; further: nearly all actives have a fitted effect of over 50% in size
SW480 rereplic: inducers of DNA re-replication in SW480 colon cancer cells; SW480 DNA re-replication, Hoechst DNA content imaging, 48 h; Potency, µM (top dose mostly 46.1 µM), most hits filed as activators; 340,000 compounds, 1.8% hits; AID 624297; further: nearly all actives have a fitted effect of over 55% in size
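Per well, 250 cells were exposed to pinned compound for 48 hr. Nuclear DNA was visualised with Hoechst (40 min, 37 C) and total object intensity recorded by fluorescence scanning.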
KB-3-1 cytotox: kills parental KB-3-1 adenocarcinoma cells | KB-3-1 viability, CellTiter-Glo ATP luminescence, 72 h | Potency, µM (doses to about 46.1 µM), actives largely listed as cytotoxic | 400,000 compounds, 1.4% hits | AID 1347075; further: nearly all actives have a fitted effect of over 60% in size
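Viability of parental KB-3-1 cells, measured by CellTiter-Glo luminescence, followed a 72 h incubation at 37 °C with pinned compounds in phenol-red-free DMEM containing 10% FBS.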
A number is an active result; 0 = inactive; ? = inconclusive; - = not tested or not shown; [ ] = another dose, or the depositor's remark. Unless noted, the call rests on the fitted dose curve; in most records, active means well fitted curve in the direction sought with a large enough effect; inconclusive means small, poorly fitted or top-dose-only effect, or another doubt; inactive means no such curve, though single readings can be large; an effect the other way counts as inactive or inconclusive.

SMILES	PTAP TSG101 blk	KB-V1 MDR tox	PINK1 expr mod	MCF10A rereplic	SW480 rereplic	KB-3-1 cytotox
Cc1cc(C)n(C(C)CC(=O)Nc2ccc(C)c(N(C)C)c2)n1 (stereo unspecified)	-	0	0	-	-	0
Cc1cc(C)c2nc(C(F)(F)F)nc(N3CCN(C(=O)c4ccco4)CC3)c2c1	0	12µM	0	?	0	0
Cc1cc(NC(=O)CN(C)S(=O)(=O)c2ccc3c(c2)CCC(=O)N3)ccc1Br	-	?	0	-	-	?
Cc1c(C(=O)N2CCC(C)CC2)c(S(=O)(=O)Nc2cccc(C#N)c2)c(C)n1C	-	-	0	-	-	-
Cc1nc2ccccc2c(=O)n1NS(C)(=O)=O	0	0	0	0	0	0
Cc1nn(-c2ccccc2)c2nc(-c3ccncc3)cc(C(=O)NCc3ccco3)c12	0	?	0	?	?	?
O=C1/C(=C/c2cccnc2)SC(=S)N1Cc1ccco1	0	21µM	0	?	?	13µM
c1ccc2cc(CSCc3nc4ccccc4[nH]3)ccc2c1	0	?	?	21µM	0	0
COc1cccc(/C=N/Nc2c(Cl)cncc2Cl)c1O	0	0	0	?	0	0
CCOC(=O)[C@]12CCCC=C1N(Cc1cccc3ccccc13)C(=O)[C@H](CC(=O)N1CCCC1)C2	-	9.2µM	0	-	-	0
O=S(=O)(NCC(c1ccco1)N1CCN(c2ccccc2)CC1)c1ccccc1 (stereo unspecified)	-	-	0	-	-	-
COc1ccc(N2C(=O)CC(Sc3nc4ccccc4s3)C2=O)cc1 (stereo unspecified)	0	0	0	?	0	0
Cc1ccc(NC(=O)Cn2nc(C)c([N+](=O)[O-])c2C)cc1C	0	0	0	0	0[1.84 µM]	0
Cc1ccc(CNC(=O)c2cnc(N3CCCCC3)c3ccccc23)cc1	-	0	0	-	-	0
CCN(CC)c1nn2c(=O)c(C(=O)NCc3cccc(OC)c3OC)cnc2s1	-	-	0	-	-	-
CC[n+]1c(/C=C/c2c[nH]c3ccccc23)ccc2cc(C)ccc21	?	0	0	0	0	9.2µM
CCN(C1CCCCC1)S(=O)(=O)c1ccc(S(=O)(=O)N(CC(=O)Nc2ccccc2)C2CC2)cc1	-	6.5µM	0	0	0	0
COc1ccc(C(=O)N2CCC[C@@]3(CCN(C(=O)Nc4ccccc4)C3)C2)cc1	-	-	0	-	-	-
Cc1cc(C)c(S(=O)(=O)N2CCCCC2CCNC(=O)C(=O)NCCN2CCOCC2)c(C)c1 (stereo unspecified)	0	3.3µM	0	0	0	0
CC(=O)Nc1ccc(NC(=O)CC(C)n2ccc(C)n2)cc1 (stereo unspecified)	-	?	0	-	-	0
CCCSc1ncc(Cl)c(C(=O)Nc2c(C(=O)c3ccc(C)cc3)oc3ccccc23)n1	-	-	0	-	-	-
Cc1nn2c(=O)cc(COC(=O)c3ccc(NC(=O)COc4ccc(Cl)cc4)cc3)nc2s1	-	-	0	-	-	-
COc1cc(OC)cc(C2=Cc3ccccc3C(CC(C)=O)N2c2ccc(-c3cccs3)cc2)c1 (stereo unspecified)	-	0	0	-	-	?
CCN(CC)c1ccc(/C=C/c2ccccn2)cc1	-	0	-	-	-	0.33µM
CC(=O)Nc1ccc(S(=O)(=O)Nc2nc3ccccc3s2)cc1	0	0	0	0	0	0
SMILES	PTAP TSG101 blk	KB-V1 MDR tox	PINK1 expr mod	MCF10A rereplic	SW480 rereplic	KB-3-1 cytotox
CCOC(=O)C1CCCN(c2nc3c(S(=O)(=O)c4ccc(C)c(C)c4)nnn3c3ccc(Cl)cc23)C1 (stereo unspecified)	-	0	0	-	-	0
CCc1sc2nc(SCC(=O)Nc3cc(C)on3)n(-c3cccc(OC)c3)c(=O)c2c1C	0	1.64µM	0	?	0	0
CC(=O)N1CCN(S(=O)(=O)c2cccc(C(=O)OCC(=O)N3CC(=O)Nc4ccccc43)c2)CC1	0	0	0	0[9.22 µM]	0	0
NC1=NC(=O)C(Cc2cc(Cl)ccc2Cl)S1 (stereo unspecified)	0	0	0	0	0	0
CC(=O)/C(C#N)=C1\NC(=O)C(Cc2cc(Cl)ccc2Cl)S1 (stereo unspecified)	0	6.5µM	0	0	0	15µM
CCOC(=O)c1cccc(NC(=O)C2CCN(S(=O)(=O)c3cn(C)cn3)CC2)c1	-	-	0	-	-	-
COc1ccc(CNC(=O)c2nn(-c3ccccc3C)nc2CO)cc1	-	-	0	-	-	-
Cc1ccc(-n2nc3cc(C)c(N)cc3n2)cc1	0	0	0	18µM	?	0
O=C1C=CC(=O)N1CCNc1ncc(C(F)(F)F)cc1Cl	0	?	0	5.8µM	8.2µM	?
O=C(CSc1nnc2scc(-c3ccccc3)n12)N1CCN(Cc2ccccc2)CC1	0	5.8µM	0	0	0	0
CN(C)c1ccc(CCC2C=Cc3ccccc32)cc1 (stereo unspecified)	-	0	-	-	-	0
O=C(N/N=C/c1ccccc1OC(=O)c1ccc2c(c1)OCO2)c1ccccc1	0	0	0	20.6µM	?	0
C1=Cc2ccccc2/C1=C\c1ccc(/C=C2\C=Cc3ccccc32)cc1	-	0	0	-	-	?
Cc1ccc2nc(-c3ccc(NC(=O)C(C)Sc4nncs4)cc3)sc2c1 (stereo unspecified)	0	12µM	0	?	?	0
CN(NC(=O)Nc1ccc(Cl)cc1)c1ncc(C(F)(F)F)cc1Cl	0	16µM	?	0	?	?
CC(=O)N1c2ccc(S(=O)(=O)NCc3ccc(Cl)cc3)cc2CC1C (stereo unspecified)	-	-	0	-	-	-
Cc1ccc(CNC(=O)C2CCCN(Cc3nc(-c4cccc(C)c4)oc3C)C2)cc1 (stereo unspecified)	-	0	0	-	-	0
CC(C)S(=O)(=O)c1csc(NC(=O)Nc2cccc([N+](=O)[O-])c2)c1Cl	0	?	?	0	0	23µM
CCOC(=O)c1ccc(NC(=O)CSc2cc(-c3ccccc3)nc(C)n2)cc1	-	-	0	-	-	-
COc1cc(/C=N/Nc2nc(Nc3ccccc3)nc(-n3nc(C)cc3C)n2)cc(OC)c1OC	0	7.3µM	0	15µM	?	?
OC(CNCCc1ccc(Cl)cc1)COc1ccc2ccccc2c1 (stereo unspecified)	0	0	0	?	0	0
COc1ccc(-c2cc(=O)n(-c3ccc([N+](=O)[O-])cc3)[nH]2)cc1	0	0	?	16.4µM	0	?
COc1ccc(-c2cc(C(F)(F)F)nc(SCC(=O)N3CCCCC3)n2)cc1	-	0	0	-	-	0
Cc1nn2c(=O)cc(COC(=O)c3ccccc3NC(=O)C(C)C)nc2s1	-	-	0	-	-	-
CC(=O)N1CCC[C@H]1C(=O)N1CCc2c(cnc(C)c2CNC(=O)/C=C/c2cccs2)C1	-	-	0	-	-	-
Cc1ccc(N(C)S(=O)(=O)c2cccc(C(=O)Nc3nc4ccccc4[nH]3)c2)cc1	0	2.3µM	0	?	?	?
Cc1ccc(CNC(=O)C2CCCN(c3ncnc4onc(-c5ccc(F)cc5)c34)C2)cc1 (stereo unspecified)	-	0	0	-	-	0
